Screening data deposited in PubChem BioAssay by National Center for Advancing Translational Sciences (NCATS).
Only some compounds are listed: those with a hit (about 2.4% of all), similar ones and a draw of the others.
WRN inhibitor: blocks human WRN helicase; WRN helicase unwinding, fluorescent forked duplex, kinetic; AID 651768; 360,000 tested, 0.46% active; Potency, µM (titrated, usually from 114 µM), without a hit: top-dose activity change, negative = inhibition, most hits filed as inhibitors; also: % is scaled to controls: 0 for no effect and ±100 for the full control effect; nearly all actives have a fitted effect of over 55% in size
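Screening of the MLSMR collection measured strand separation of a quenched forked DNA duplex (100 nM) by 20 nM WRN with 2 mM ATP, all final. Compounds were preincubated with enzyme 15 min at room temperature.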
Pol iota inh: inhibitors of human DNA polymerase iota; Q9UNA4; Pol iota fluorescent replication assay, 10 min; Potency, µM (series often up to 115 µM), for inactives: at the top dose activity, negative = inhibition, actives largely listed as inhibitors; 390,000 tested, 1% active; AID 588590
Target sequence (Q9UNA4 whole entry, looked up): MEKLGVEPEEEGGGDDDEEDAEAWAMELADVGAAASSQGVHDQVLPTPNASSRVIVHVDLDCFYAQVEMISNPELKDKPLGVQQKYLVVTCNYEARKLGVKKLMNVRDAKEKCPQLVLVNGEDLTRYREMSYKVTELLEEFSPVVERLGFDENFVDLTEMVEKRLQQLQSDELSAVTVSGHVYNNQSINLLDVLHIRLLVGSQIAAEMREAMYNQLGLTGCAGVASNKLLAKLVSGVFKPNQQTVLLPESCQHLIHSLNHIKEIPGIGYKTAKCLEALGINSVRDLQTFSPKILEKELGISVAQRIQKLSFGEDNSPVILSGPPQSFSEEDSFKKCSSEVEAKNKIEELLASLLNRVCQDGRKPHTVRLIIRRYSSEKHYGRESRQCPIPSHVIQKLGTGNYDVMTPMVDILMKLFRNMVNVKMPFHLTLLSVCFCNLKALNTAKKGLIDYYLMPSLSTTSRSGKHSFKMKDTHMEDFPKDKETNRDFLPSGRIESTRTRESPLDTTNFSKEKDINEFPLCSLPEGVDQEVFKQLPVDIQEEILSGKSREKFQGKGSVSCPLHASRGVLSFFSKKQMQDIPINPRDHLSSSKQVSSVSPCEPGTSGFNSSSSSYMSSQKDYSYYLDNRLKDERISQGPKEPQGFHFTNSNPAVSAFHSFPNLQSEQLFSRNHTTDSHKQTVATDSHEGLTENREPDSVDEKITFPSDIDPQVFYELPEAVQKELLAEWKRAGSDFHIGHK
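Fluorescent replication assay read twice, at 0 min and 10 min after adding 50 nM (final) substrate. Enzyme (10 nM) and compounds were first incubated 15 min at room temperature; enzyme-free buffer wells were negative controls.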
POLB inh: blocks human DNA polymerase beta activity; P06746; Pol beta primer extension/strand displacement, fluorescence kinetic; Potency, µM (doses to about 114 µM), for inactives: at the top dose activity change, negative = inhibition, most hits filed as inhibitors; 340,000 tested, 1.3% active; also: % is scaled to controls: 0 for no effect and ±100 for the full control effect
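Preincubation: enzyme (10 nM) with compound, 15 min, RT. Reaction: substrate added to 50 nM final. Reads: 0 and 10 min. Analysis: normalized, Hill fit.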
Pol eta inh-1: inhibitors of human DNA polymerase eta; Q9Y253; recombinant Pol eta, fluorescent DNA replication assay; Potency, µM (series often up to 114 µM), inactives show at the top dose activity change, negative = inhibition, actives largely listed as inhibitors; 390,000 tested, 1.2% active; also: % is scaled to controls: 0 for no effect and ±100 for the full control effect
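Pol eta at 10 nM preincubated with compounds 15 min at room temperature; reaction started with fluorescent substrate (50 nM final) and read kinetically at 0 and 10 min.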
Pol kappa inh-1: blocks human DNA polymerase kappa activity | Q9UBT6 | purified Pol kappa, fluorescent DNA synthesis assay, 10 min | Potency, µM (highest dose often 107 µM), for inactives: at the top dose activity, negative = inhibition, actives largely listed as inhibitors | 400,000 tested, 0.53% active; also: % is scaled to controls: 0 for no effect and ±100 for the full control effect
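50 nM final substrate added after 15 min RT preincubation of 10 nM Pol kappa with compound; fluorescence read at 0 and 10 min.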
FEN1 inh: blocks human flap endonuclease 1; P39748; 390,000 tested, 0.35% active; Potency, µM (doses to about 114 µM), for the others: top-dose activity change, negative = inhibition, actives largely listed as inhibitors; Recombinant FEN1 flap cleavage, fluorescence, 15 min; also: % is scaled to controls: 0 for no effect and ±100 for the full control effect; nearly all actives have a fitted effect of over 65% in size
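Potency values derive from four-parameter Hill fits of normalized qHTS data. The reaction used 10 nM FEN1 preincubated 15 min at room temperature with compound, then 50 nM DNA substrate, read at 0 and 15 min.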
TbPGK inh: blocks T. brucei phosphoglycerate kinase; shares compounds with Pol kappa inh-1; TbPGK coupled GAPDH assay, Kinase-Glo luminescence; Potency, µM (titrated, usually from 57.5 µM), inactives show at the highest dose activity change, negative = inhibition, most hits filed as inhibitors; 500 tested, 79% active; AID 686980; also: % is scaled to controls: 0 for no effect and ±100 for the full control effect; nearly all actives have a fitted effect of over 65% in size
POLI cherry-pick: Inhibitors of human DNA polymerase iota, confirmation; shares compounds with Pol kappa inh-1; AID 720496; 1,500 tested, 77% active; Pol iota primer extension, TAMRA/BHQ fluorescence; Potency, µM, usual class: inhibitors
Pol kappa inh-2: Pol kappa (human) inhibition, cherry-pick confirmation | purified Pol-kappa, fluorescent strand-displacement substrate | Potency, µM, hits mostly inhibitors | AID 720501 | shares compounds with Pol eta inh-1 | 920 tested, 76% active
Pol eta inh-2: confirmation of human DNA polymerase eta inhibitors. shares compounds with Pol eta inh-1. Potency, µM, usual class: inhibitors. 2,600 tested, 64% active. Pol eta primer extension, TAMRA/BHQ fluorescence, 10 min. AID 720502
* = called active by the depositor; ! = repeats disagree; [ ] = remark or other dose. Calls follow the shape of the dose curve; as a rule, active = well fitted curve in the direction sought with a large enough effect; inconclusive = small, poorly fitted or top-dose-only effect, or another doubt; inactive = no such curve, though single readings can be large; an effect the other way counts as inactive or inconclusive. Potency is read from the fitted curve at half-maximal effect.

Results for S=c1[nH]nc(-c2cc(-c3ccccc3)n[nH]2)n1/N=C/C=C/c1ccco1 ?
WRN inhibitor: inconclusive; Pol iota inh: 14µM*; POLB inh: 22µM*; Pol eta inh-1: 22µM*; Pol kappa inh-1: 50µM*; FEN1 inh: inconclusive; POLI cherry-pick: inconclusive; Pol kappa inh-2: 24*; Pol eta inh-2: 30*

Results for CC(=O)Nc1ccc(C(=O)/C=C/c2ccco2)cc1 ?
WRN inhibitor: inconclusive; Pol iota inh: inconclusive; POLB inh: 25µM*; Pol eta inh-1: 25µM*; Pol kappa inh-1: 45µM*; FEN1 inh: inconclusive; POLI cherry-pick: inconclusive; Pol eta inh-2: 38*

Results for Cc1ccc(C)c(S(=O)(=O)Nc2ccc(C(=O)N3CCOCC3)cc2)c1 ?
WRN inhibitor: 15%; Pol eta inh-1: -6%

How did Cc1nnc(SCC2=C(C(=O)O)N3C(=O)C(NC(=O)Cn4nc(C(F)F)cc4C)C3SC2)s1 (configuration not stated) do in these assays?
WRN inhibitor: -8%[11.6 µM]; Pol iota inh: 16µM*; POLB inh: inconclusive; Pol eta inh-1: 8.9µM*; Pol kappa inh-1: inconclusive; FEN1 inh: -3%; TbPGK inh: inconclusive; Pol eta inh-2: 27*

What do the screens show for `NS(=O)(=O)c1ccc(CCNC(=O)COc2ccc3c4c(c(=O)oc3c2)CCC4)cc1`?
WRN inhibitor: 0%; Pol iota inh: -7%; POLB inh: -11%; Pol eta inh-1: -1%; Pol kappa inh-1: -8%; FEN1 inh: 4%

Results for CCCCC(=O)N1C/C=C\C(c2ccc(OC)cc2)N(Cc2ccc(F)cc2)C(=O)C1Cc1ccccc1 (configuration not stated) ?
Pol iota inh: 1%; Pol kappa inh-1: -9%; FEN1 inh: -2%

What do the screens show for `O=C(c1cccc(F)c1)N1CCC2(CC1)CCN(c1ccccn1)CC2`?
Pol kappa inh-1: 1%[60.1 µM]

Results for CN(C)c1ccc(/C=N/NC(=O)C2COc3ccccc3O2)o1 (configuration not stated) ?
WRN inhibitor: -28%; Pol iota inh: 6%; POLB inh: 32%; Pol eta inh-1: -21%; Pol kappa inh-1: -4%; FEN1 inh: -2%

Results for CCOc1cc(/C=C2\C(=N)N3N=C(S(C)(=O)=O)SC3=NC2=O)ccc1OCCOc1cccc(OC)c1 ?
WRN inhibitor: 56µM*; Pol iota inh: inconclusive; POLB inh: inconclusive; Pol eta inh-1: 28µM*; Pol kappa inh-1: -21%; FEN1 inh: -25%; POLI cherry-pick: inconclusive; Pol kappa inh-2: 75*; Pol eta inh-2: 85*

How did COc1cccc(NC(=O)CSc2cc(C)c3ccccc3n2)c1 do in these assays?
Pol iota inh: 36%; POLB inh: -1%; Pol kappa inh-1: 1%; FEN1 inh: 8%
